Values joined by “and” are separate entries in the source; they are usually repeats but may differ in a detail not shown here. Identical values can stand only once. Results filed as inconclusive are left out.
% is set by controls: 0 for no effect and ±100 for the full control effect.

This experiment can be described thus: qHTS assay for small molecule antagonists of retinoid X receptor alpha signaling (AID 588546).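 Note: cells stimulated with 9-cis-retinoic acid as agonist.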 The note with it: HEK293T RXRa-UAS-bla, beta-lactamase ratio, antagonist mode; measured here: W530 green channel, cytotoxicity proxy. The gist of the method: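 Beta-lactamase reporter inhibition, read as CCF4 fluorescence ratio (ex 405, em 460/530 nm) after 2 h at RT. HEK293T UAS-bla cells, 2500/well, were stimulated with 9-cis-RA at 500 or 100 nM final alongside test compound for 18 h at 37 C.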
(Quantitative high-throughput screening tests each substance at several concentrations.)
As to `CC(COc1ccccc1)N(CCCl)Cc1ccccc1` (stereo not drawn), the max response was 9.59% and -12.9%.
To `O=C(Nc1ccc([N+](=O)[O-])cc1Cl)c1cc(Cl)ccc1O` belongs 3.51%; to `O=c1[nH]cc(F)c(=O)[nH]1`, -11.8%; to `Nc1c2c(nc3ccccc13)CCCC2`, 12.8%.
To `C[C@](N)(Cc1ccc(O)c(O)c1)C(=O)O` belongs -16.7%; to `CC(C)NCC(O)c1ccc(O)c(O)c1` (stereo not drawn), -15.7% and 0.88%; to `CC(C)C(=O)Nc1ccc([N+](=O)[O-])c(C(F)(F)F)c1`, 2.09% and 2.52%.
For the compound `O=C(c1ccc(OCCN2CCCCC2)cc1)c1c(-c2ccc(O)cc2)sc2cc(O)ccc12`, the max response is -24.2%.

For the origin of these results see PubChem BioAssay (NCATS).
